Compounds with a hit are over-represented: about 21% of the library has one in this group of screens.
CHX counter: counter-screen for Shiga toxin inhibitors: cycloheximide protein synthesis inhibition; cell reporter, cycloheximide protein synthesis inhibition counterscreen; max response, %; hit rate 12% among 300,000; AID 2314; in the data active means max response mostly above about 13%, no sharp cut-off; inactive means mostly below about 14%; further: read at 38.3 µM for the half of the compounds with a filed dose
Pf growth 96h: inhibits malaria parasite growth, 96 h; P. falciparum luciferase reporter growth, 96 h; Potency, µM (highest dose often 28.7 µM), usual class: inhibitors; hit rate 6.9% among 320,000; AID 504834
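Plates of compound plus infected erythrocytes (2% hematocrit, 0.05% parasitemia final) incubate 96 hours, 37 C, 5% CO2. Detection reagent added; reduced luminescence from the parasites' luciferase reporter flags inhibition.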
FBPA Giardia inh: inhibitors of Giardia lamblia fructose-1,6-bisphosphate aldolase; A8B2U2; purified Giardia FBPA; Potency, µM (series often up to 59.6 µM), usual class: inhibitors; hit rate 0.71% among 290,000; AID 2451; further: nearly all actives have a fitted effect of over 55% in size
Target sequence (A8B2U2 whole entry, looked up): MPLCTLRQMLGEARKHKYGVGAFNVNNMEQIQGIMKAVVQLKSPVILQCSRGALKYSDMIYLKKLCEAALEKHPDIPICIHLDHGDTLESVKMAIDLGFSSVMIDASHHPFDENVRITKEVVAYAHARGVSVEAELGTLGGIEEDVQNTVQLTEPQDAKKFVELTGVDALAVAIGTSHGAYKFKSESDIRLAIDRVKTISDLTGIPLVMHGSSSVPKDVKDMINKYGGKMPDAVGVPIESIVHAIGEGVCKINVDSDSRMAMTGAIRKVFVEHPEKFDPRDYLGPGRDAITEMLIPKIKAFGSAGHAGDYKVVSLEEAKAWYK
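Giardia FBPA (40 nM reagent) was preincubated 10 min at RT with compound (up to 57.5 uM final), then substrate plus GAPDH/TPI/NAD/arsenate coupling system with diaphorase/resazurin was added; resorufin fluorescence (525/598 nm) was read after 20 min.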
Shiga toxin inh: inhibitors of Shiga toxin in Vero cells. AID 2315. hit rate 9.2% among 290,000. inhibition, % at 38.7 µM. Vero cells, Shiga toxin protein synthesis inhibition reporter; in the data active means inhibition mostly above about 28%, no sharp cut-off; inactive means mostly below about 43%
NS1 inh: inhibitors of influenza NS1 protein function; hit rate 0.4% among 270,000; Potency, µM (highest dose often 46.1 µM); calls by dose curve; further: actives are rising curves; nearly all actives have a fitted effect of over 50% in size
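Read-out: OD600 growth recovery of NS1-expressing budding yeast. Cells grown overnight at 30C in -URA glucose medium, washed, resuspended and diluted 1:100 in 2% galactose assay medium, pH 6.0. Same strain lacking NS1 served as positive control.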
Pf growth 48h: P. falciparum growth inhibition at 48 hours (one generation) | P. falciparum luciferase growth in erythrocytes, 48 h | Potency, µM (highest dose often 28.7 µM), actives largely listed as inhibitors | hit rate 5.9% among 310,000 | AID 504832
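Erythrocytes infected with P. falciparum carrying an integrated firefly luciferase reporter (2% hematocrit, 0.1% parasitemia final) were exposed to compounds in RPMI 1640 with 0.5% Albumax at 37 C, 5% CO2. Growth inhibition was scored as reduced luminescence.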
Each line names hits and unclear results; the compound was inactive in the other large screens. Unless noted, the call rests on the fitted dose curve; in most records, active means well fitted curve in the direction sought with a large enough effect; inconclusive means small, poorly fitted or top-dose-only effect, or another doubt; inactive means no such curve, though single readings can be large; an effect the other way counts as inactive or inconclusive.

Cc1nc(CNC(=O)C2CCC(=O)N(CCc3ccc(Cl)cc3)C2)sc1C (centres undefined)	Pf growth 48h inconclusive (no result: FBPA Giardia inh)
COc1ccccc1N1CCN(CCCCNS(=O)(=O)c2cccc3c(N(C)C)cccc23)CC1	none (no result: CHX counter, Pf growth 96h, Shiga toxin inh, Pf growth 48h)
O=S(=O)(c1ccccc1OC(F)(F)F)N1CCN(c2ccnc3cc(Cl)ccc23)CC1	Pf growth 96h 2.33µM, Pf growth 48h 9.28µM (no result: FBPA Giardia inh)
COc1cc2c(cc1OC)C1O[C@](c3ccsc3)(C2)Oc2cc(C)n(Cc3ccccc3)c(=O)c21	Pf growth 96h inconclusive, Pf growth 48h inconclusive
CC(C)c1nnc(NC(=O)c2nc(S(=O)(=O)Cc3ccccc3)ncc2Cl)s1	CHX counter 67.1, Shiga toxin inh 74.9 (no result: FBPA Giardia inh)
CN(Cc1nc2ccccc2c(=O)[nH]1)C(=O)c1ccc(S(=O)(=O)N2CCCC2)cc1	Pf growth 96h inconclusive (no result: CHX counter, FBPA Giardia inh, Shiga toxin inh, NS1 inh)
Cc1cc(Br)ccc1OCCCCN1CCCCC1	FBPA Giardia inh inconclusive, Pf growth 48h inconclusive
O=C(CCNS(=O)(=O)c1ccccc1)N1CCCCCC1	CHX counter 32, Pf growth 96h inconclusive
C/C(=C\C(=O)c1ncc(C(F)(F)F)cc1Cl)N(C)C	Pf growth 96h inconclusive
CCCc1cc(C(=O)N2CCCC(Cc3ccccc3C)(C(=O)OCC)C2)no1 (centres undefined)	Pf growth 48h inconclusive
CCOC(=O)c1cnc2ccc(C)cc2c1Sc1ccc(F)cc1	CHX counter 43, Pf growth 96h inconclusive, Shiga toxin inh 67, Pf growth 48h inconclusive
C#CCOCCOCCOCCNc1nc(N2CCN(C(=O)C(Cc3ccc(O)cc3)n3cc(C(N)CC(C)C)nn3)CC2)nc(N2CCN(C(=O)C(Cc3cc4ccccc4[nH]3)n3cc(C(N)C(C)CC)nn3)CC2)n1 (centres undefined)	Pf growth 96h inconclusive, Pf growth 48h inconclusive
COC(=O)C/C=C\[C@@H](C)[C@@H](/C=N\OC[C@@H](C)[C@H](OCc1ccccc1)C(C)C)NS(=O)(=O)c1ccc(C)cc1	none (no result: CHX counter, Pf growth 96h, Shiga toxin inh, NS1 inh, Pf growth 48h)
CCCOc1nc2c(c(=O)n(C)c(=O)n2C)n1CC	Pf growth 96h 2.1µM
O=C(NCCc1ccccc1)C(c1ccccc1)N(C(=O)c1csnn1)C1CC1 (centres undefined)	Pf growth 96h inconclusive
CCc1cc2c(COC(=O)c3cccc(NS(C)(=O)=O)c3)cc(=O)oc2cc1O	Pf growth 96h 5.2µM, Pf growth 48h inconclusive
Cc1nn(-c2ccc(C(=O)NCC(c3ccco3)N3CCCC3)cc2)c(C)c1Cl (centres undefined)	Pf growth 96h 0.828µM, Pf growth 48h inconclusive (no result: CHX counter, FBPA Giardia inh, Shiga toxin inh, NS1 inh)
NCCC[C@@H](CC(=O)N[C@@H]1CCCC[C@H]1C(=O)N[C@H](CC(=O)N[C@@H](CCC(=O)O)CC(=O)O)Cc1ccccc1)NC(=O)C[C@H](Cc1c[nH]c2ccccc12)NC(=O)[C@@H]1CCCC[C@H]1N	none (no result: CHX counter, Pf growth 96h, Shiga toxin inh, NS1 inh, Pf growth 48h)
Cc1ccc(N2C(=O)Nc3ccccc3S2(=O)=O)cc1Cl	Pf growth 96h inconclusive
CN(C)/C=N/c1ncc(C(=O)c2ccc(Cl)cc2)s1	CHX counter 43, Shiga toxin inh 58
Cc1ccc(C(C(=O)NC2CCCCC2)N2CCOCC2)cc1 (centres undefined)	Pf growth 96h 10.4µM
CS(=O)(=O)c1ccc([C@@H](O)[C@@H](COC(=O)CN)NC(=O)C(Cl)Cl)cc1	Pf growth 96h 1.9µM, Pf growth 48h inconclusive (no result: CHX counter, FBPA Giardia inh, Shiga toxin inh, NS1 inh)
O=C(c1ccc(N2CCCC2=O)cc1)N1CCN(c2cccc(C(F)(F)F)c2)CC1	none (no result: CHX counter, FBPA Giardia inh, Shiga toxin inh, NS1 inh)
COc1ccccc1-c1coc2c(CN3CCCCC3C)c(O)ccc2c1=O (centres undefined)	Pf growth 96h inconclusive, Pf growth 48h inconclusive (no result: Shiga toxin inh)
Cc1ccc(NC2=Nc3ccccc3CS2)cc1	CHX counter 38
O=C(NCCc1ccccc1)C(c1ccncc1)N(C(=O)c1csnn1)C1CC1 (centres undefined)	Pf growth 96h 12µM
Cn1ccsc1=NC(=O)c1ccc(Cl)cc1	CHX counter 39.2, Shiga toxin inh 113.4
C=C[C@H](N)CCC(=O)O	none (no result: CHX counter, Pf growth 96h, Shiga toxin inh, NS1 inh, Pf growth 48h)
COc1ccc(C(=O)N(C)c2ccccc2C(=O)NCCc2ccccc2)cc1	Pf growth 96h inconclusive
CCCCn1c(N)c(N(CCOC)C(=O)c2cc(CC)c(C)s2)c(=O)[nH]c1=O	Pf growth 48h inconclusive (no result: CHX counter, FBPA Giardia inh, Shiga toxin inh, NS1 inh)
O=C(NCCN1CCCOC1=O)C(=O)NCCN1CCCOC1=O	none
Cc1c(Cl)cccc1NC(=S)NCCc1ccc(C(F)(F)F)cc1	Pf growth 96h 13µM, Pf growth 48h 6.6µM (no result: NS1 inh)
CC(C)C(OC(=O)c1cccs1)C(=O)NCc1ccc2c(c1)OCO2 (centres undefined)	none
CCn1c(SCc2ccc(C#N)cc2)nnc1-c1ccc(S(=O)(=O)N2CCCCC2)cc1	Pf growth 48h 1.5µM
CN1C(=O)/C(=C2\SC(N)=NC2=O)c2ccccc21	none (no result: Pf growth 48h)
O=C(Nn1cnc2ccccc2c1=O)c1c(F)cccc1F	none
O=C(COc1cccc2ccccc12)N/N=C/c1ccc(Sc2nc3ccccc3s2)o1	Pf growth 48h inconclusive (no result: Pf growth 96h)
Cc1cc(C(=O)OCC(=O)NCc2ccco2)c(C)n1-c1ccc(F)cc1	Pf growth 96h inconclusive, Pf growth 48h 8.3µM
CCC(C)(C)C1CCc2[nH]nc(C(=O)N/N=C(\C)c3ccco3)c2C1 (centres undefined)	CHX counter 61, Shiga toxin inh 107
O=C(CSc1ncc(-c2ccccc2)nn1)NCc1ccco1	none
O=C1c2ccccc2C(=O)N1c1nc(-c2cccs2)cs1	Pf growth 96h 14.7µM
COc1c(C)cc(NC(=O)c2ccc3c(c2)NC(=O)CO3)cc1C	Pf growth 96h inconclusive, FBPA Giardia inh inconclusive, Pf growth 48h inconclusive (no result: NS1 inh)
CC(C)CCNC(=O)C(=O)Nc1ccccc1	CHX counter 45, Shiga toxin inh 162 (no result: NS1 inh)
Oc1ccc(Cl)cc1-c1cc(C(F)(F)C(F)F)nc(-c2ccccc2)n1	Pf growth 48h 1.3µM (no result: Pf growth 96h)
COCC(C)NC(=O)CCc1nnc(C2(c3ccc(Cl)cc3)CCC2)o1 (centres undefined)	CHX counter 30, Shiga toxin inh 41
CCC1(c2ccccc2)NC(=O)N(CC(=O)Nc2cc(Cl)ccc2N2CCN(C)CC2)C1=O (centres undefined)	Pf growth 96h inconclusive, Pf growth 48h 12µM (no result: CHX counter, FBPA Giardia inh, Shiga toxin inh, NS1 inh)
COc1ccc(/C=N/NC(=S)Nc2ccccc2)cc1COc1ccc(Br)cc1	Pf growth 96h 3.7µM, Pf growth 48h inconclusive
C[C@@H](CCCCC(=O)Nc1ccc(C(F)(F)F)cc1)NCCc1cnc[nH]1	none (no result: CHX counter, Pf growth 96h, Shiga toxin inh, NS1 inh, Pf growth 48h)
COc1ccc(NC(=O)Cn2cc(C(C)=O)c3ccccc32)cc1	Pf growth 96h inconclusive (no result: Shiga toxin inh)
O=C(CCc1nnc(-c2ccc(-c3ccccc3)cc2)o1)N1CCCCC1	CHX counter 48.9, Shiga toxin inh 68.5, Pf growth 48h inconclusive

Source: PubChem (National Center for Advancing Translational Sciences (NCATS))
